PubChem BioAssay (NCI)
This is part of a sample that, as a whole, favours compounds with a hit. Of some 79,000 tested, about 15% had one in any assay. Cut-off read from the data, not from the text of the source: active = growth inhibition above about 70%; inactive = the rest.

Experiments:
[1] = NCI Yeast Anticancer Drug Screen. Data for the rad50 strain (AID 155);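 note: 0% = growth of vehicle-only cultures of the same strain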; conditions: S. cerevisiae rad50 strain growth inhibition; at 50.0 µM; stronger effect = higher value
Summary of the method: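 DNA repair mutant yeast, compound exposure, growth read-out; inhibition is taken relative to vehicle.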

[2] = NCI Yeast Anticancer Drug Screen. Data for the mec2-1 strain (AID 157); conditions: S. cerevisiae mec2-1 strain, at 50.0 µM, stronger effect = higher value
Summary of the method: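 Strain: mec2-1 (DNA repair/cell cycle alteration). Compound exposure, then growth measured; inhibition expressed relative to vehicle.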

[3] = NCI Yeast Anticancer Drug Screen. Data for the sgs1 mgt1 strain (AID 161);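 note: 0% = growth of cultures given vehicle only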; conditions: S. cerevisiae sgs1 mgt1 strain, at 50.0 µM, stronger effect = higher value
Summary of the method: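 Mutant yeast exposed to compound; growth scored against vehicle-only wells.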

[4] = NCI Yeast Anticancer Drug Screen. Data for the cln2 rad14 strain (AID 165);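 note: 0% = growth equal to vehicle treated cultures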; conditions: S. cerevisiae cln2 rad14 strain, at 50.0 µM, stronger effect = higher value
Summary of the method: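 Compounds are applied to the cln2 rad14 yeast strain, and growth is then compared with that of vehicle-treated cultures to give inhibition.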

[5] = NCI Yeast Anticancer Drug Screen. Data for the bub3 strain (AID 167); conditions: S. cerevisiae bub3 mutant strain, at 50.0 µM, stronger effect = higher value
Summary of the method: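 In this screen, a yeast mutant lacking normal mitotic checkpoint function is challenged with compound. Relative growth versus vehicle gives the inhibition value.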

[6] = NCI Yeast Anticancer Drug Screen. Data for the mlh1 rad18 strain (AID 175); conditions: S. cerevisiae mlh1 rad18 strain growth inhibition; at 50.0 µM; stronger effect = higher value
Summary of the method: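 Read-out is yeast growth inhibition, calculated against vehicle-only controls. The compound was applied to a strain engineered with DNA damage repair alterations.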

Measured: growth inhibition

CC12CCC[C@@](C)(C(=O)OC3OC(CO)C(O)C(O)C3O)[C@H]1CCC13CC4CC(OC4(CO)[C@H]1O)[C@@H]23 (stereo partly specified)
inactive: [1] -8.45% | [2] -26.1% | [3] -20.9% | [4] -18.8% | [5] -20.7% | [6] -17.9%

Cc1cc(N(C)c2ccccc2)nc(N(C)c2ccccc2)n1
inactive: [1] -24.4% | [2] -16.6% | [3] -6.05% | [4] -14.6% | [5] -23.3% | [6] -61.5%

CC(=O)N(CCCc1ccccc1)C(C)(C)C
inactive: [1] 5.95% | [2] 5.3% | [3] -3.05% | [4] -22.1% | [5] 2.25% | [6] 6.15%

O=C(O)CCc1ccc(-c2ccccc2)[nH]1
inactive: [1] -14.3% | [2] -6.95% | [3] -11.7% | [4] 1.35% | [5] -29.1% | [6] -16.6%

CCNCC(=O)Nc1ccc2c(c1)C(=O)c1ccc(NC(=O)CNCC)cc1C2=O
inactive: [1] 20.9% | [2] 28.5% | [3] 29.2% | [4] -4.55% | [5] 3.85% | [6] 50.8%

COC(=O)C1C(=O)c2ccccc2C(C)C1c1ccccc1C (stereo unspecified)
inactive: [1] 5% | [2] 41.4% | [3] 26.2% | [4] 4.15% | [5] 55.8% | [6] 27.6%

Nc1nc(-c2ccccc2)nc(N)c1C=O
inactive: [1] -21.8% | [2] -21.9% | [3] -43.2% | [4] -4.95% | [5] -6.9% | [6] -20.6%

Nc1ccc(S(=O)(=O)NC(=O)NCc2ccccc2)cc1
inactive: [1] 0.7% | [2] -5% | [3] 3.5% | [4] -33% | [5] -10.6% | [6] -9.55%

Nc1ncnc2c1ncn2C1OC(CSCc2ccc(Cl)cc2)C(O)C1O (stereo unspecified)
inactive: [1] 26.6% | [2] 10.8% | [3] 15.4% | [4] 10.6% | [5] 58.7% | [6] 22.2%

CC(=O)N(C)N=Nc1ccc(Cl)cc1
inactive: [1] 10.4% | [2] 11.7% | [3] 2.05% | [4] -17.6% | [5] 3.8% | [6] 15.9%

COc1ccc(OC(=O)Nc2cccc(Cl)c2)cc1
inactive: [1] 8.4% | [2] 39.1% | [3] 29.8% | [4] -11.3% | [5] 31.4% | [6] 55.6%

CCCCCCCCCOCC(COP(=O)([O-])OCC[N+](C)(C)C)OC (stereo unspecified)
inactive: [1] 10.2% | [2] 13.3% | [3] 1.4% | [4] -22.4% | [5] -7.75% | [6] 17.5%

O=Cc1cccc2[nH]ccc12
inactive: [1] 5.9% | [2] -7.95% | [3] 13% | [4] -4.6% | [5] 7.85% | [6] 3.25%

C=CCC1(C(=O)OC)CCC/C(=N\O)C1 (stereo unspecified)
inactive: [1] 7.5% | [2] -17.8% | [3] -19.4% | [4] 4.1% | [5] -26.9% | [6] -3.45%

c1ccc2c(c1)Cc1c(Cc3csc4ccccc34)ccc3cccc-2c13
inactive: [1] -14.2% | [2] -22.4% | [3] -4.1% | [4] 13.3% | [5] -5% | [6] -15.2%

O=C(CCc1cc(-c2ccccc2)nc(=S)[nH]1)Nc1ccccc1[N+](=O)[O-]
inactive: [1] 10% | [2] -8.05% | [3] 9% | [4] 29.6% | [5] 15.5% | [6] 7.25%

O=C(O)COc1ccccc1P(=O)(c1ccccc1)c1ccccc1
inactive: [1] 23.1% | [2] 17.4% | [3] 9.7% | [4] 35.8% | [5] 22.4% | [6] 23%

CSc1nnc2c3ccccc3ccn12
inactive: [1] 4.9% | [2] 11.6% | [3] -2.25% | [4] -3.3% | [5] -14.1% | [6] 52.5%

CCCCC1(C=O)NC(=O)N(C)C1=O (stereo unspecified)
inactive: [1] 5% | [2] 2.35% | [3] -10.8% | [4] 5.6% | [5] 7.2% | [6] -9.35%

C=CCNC(=O)NCCCC(NC(C)=O)C(=O)NCc1ccccc1 (stereo unspecified)
inactive: [1] -20.9% | [2] -21.3% | [3] -14.7% | [4] 6.75% | [5] -22.3% | [6] -20.6%

CCOC(=O)c1cnc2ccccc2c1N=[N+]=[N-]
inactive: [1] -0.9% | [2] 27.8% | [3] 25.5% | [4] -34% | [5] 40.5% | [6] 29.9%
